# The supplement of paper PMC8728848
# This is one part of a sample in which the strongest signals are shown more often than they occur.
# B1: Nc3LysM (protein)
# chain: QFTVPPDTTAEPNTIKTCTWWHVAGSGDSCTSIASTYGITSEQFARWDMETTDSPKNPSVATACKLTVGNSYCIENNFGQDDPPTPSISSSTLIGTATTSTTASTTTGNGISTPTPIQEGMETATTTTSSGNGITTPTPTQAGMETVGNCDRFHLVKSGDQCGTIASTYGITLANFYSWNPAVGTSCQSLWLDTYVCVRTIGFVPPKTTTTTTKKPTSTTSAGGVATPTPTQPGMETVSGCKKFHKGRGNVSTVASGDQCGTIATRYGISLANFYSWNPAVGSSCQTLWLDYYVCVGR
# Tests used:
# Test in all cases: glycan array binding signal (z-score within array); higher = stronger binding
# Details in all cases: glycan notation: IUPAC condensed, linker removed
# [1] = biological target: Fuc(a1-2)Gal(b1-4)Glc
# Procedure, shortened: (§1)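 The binding signal is a Z-score computed within each array and averaged over linkers. Arrays of the same protein sequence at different concentrations or buffers were also averaged together. Data originate from 3228 arrays in the Consortium for Functional Glycomics database, kept only where the protein sequence was available.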
# [2] = biological target: Fuc(a1-2)Gal(b1-4)GlcNAc
# Procedure, shortened: as §1
# [3] = biological target: Fuc(a1-2)Gal(b1-4)[Fuc(a1-3)]GlcNAc(b1-3)Gal(b1-4)[Fuc(a1-3)]GlcNAc(b1-3)Gal(b1-4)[Fuc(a1-3)]GlcNAc
# Procedure, shortened: as §1
# [4] = biological target: Fuc(a1-2)Gal(b1-4)[Fuc(a1-3)]GlcNAc(b1-3)GalNAc
# Procedure, shortened: as §1
# [5] = biological target: Fuc(a1-2)[Gal(a1-3)]Gal(b1-4)GlcNAc(b1-2)Man(a1-3)[Fuc(a1-2)[Gal(a1-3)]Gal(b1-4)GlcNAc(b1-2)Man(a1-6)]Man(b1-4)GlcNAc(b1-4)[Fuc(a1-6)]GlcNAc
# Procedure, shortened: as §1
# [6] = biological target: Fuc(a1-2)[Gal(a1-3)]Gal(b1-4)[Fuc(a1-3)]Glc
# Procedure, shortened: as §1
# [7] = biological target: Fuc(a1-2)[Gal(a1-3)]Gal(b1-4)[Fuc(a1-3)]GlcNAc
# Procedure, shortened: as §1
# [8] = biological target: Fuc(a1-2)[GalNAc(a1-3)]Gal(b1-3)GlcNAc(b1-6)GalNAc
# Procedure, shortened: as §1
# [9] = biological target: Fuc(a1-2)[GalNAc(a1-3)]Gal(b1-4)[Fuc(a1-3)]GlcNAc(b1-3)GalNAc
# Procedure, shortened: as §1
# [10] = biological target: Fuc(a1-2)[GalNAc(b1-3)]Gal
# Procedure, shortened: as §1
# [11] = biological target: Gal(a1-3)Gal(b1-3)GlcNAc(b1-2)Man(a1-3)[Gal(a1-3)Gal(b1-3)GlcNAc(b1-2)Man(a1-6)]Man(b1-4)GlcNAc(b1-4)GlcNAc
# Procedure, shortened: as §1
# [12] = biological target: Gal(a1-3)Gal(b1-3)[Fuc(a1-4)]GlcNAc(b1-2)Man(a1-3)[Gal(a1-3)Gal(b1-3)[Fuc(a1-4)]GlcNAc(b1-2)Man(a1-6)]Man(b1-4)GlcNAc(b1-4)GlcNAc
# Procedure, shortened: as §1
# [13] = biological target: Gal(a1-3)Gal(b1-4)GlcNAc
# Procedure, shortened: as §1
# [14] = biological target: Gal(b1-3)GlcNAc(b1-2)Man(a1-3)[GlcNAc(b1-4)][Gal(b1-3)GlcNAc(b1-2)Man(a1-6)]Man(b1-4)GlcNAc(b1-4)GlcNAc
# Procedure, shortened: as §1
# [15] = biological target: Gal(b1-3)GlcNAc(b1-3)Gal(b1-4)GlcNAc(b1-2)[Gal(b1-3)GlcNAc(b1-3)Gal(b1-4)GlcNAc(b1-6)]Man(a1-6)[Gal(b1-3)GlcNAc(b1-3)Gal(b1-4)GlcNAc(b1-2)Man(a1-3)]Man(b1-4)GlcNAc(b1-4)[Fuc(a1-6)]GlcNAc
# Procedure, shortened: as §1
# [16] = biological target: Gal(b1-4)GlcNAc(b1-2)Man(a1-3)[Gal(b1-4)GlcNAc(b1-2)Man(a1-6)]Man(b1-4)GlcNAc(b1-4)[Fuc(a1-6)]GlcNAc
# Procedure, shortened: as §1
# [17] = biological target: Gal(b1-4)GlcNAc(b1-3)Gal(b1-4)GlcNAc(b1-2)[Gal(b1-4)GlcNAc(b1-3)Gal(b1-4)GlcNAc(b1-6)]Man(a1-6)[Gal(b1-4)GlcNAc(b1-3)Gal(b1-4)GlcNAc(b1-2)Man(a1-3)]Man(b1-4)GlcNAc(b1-4)GlcNAc
# Procedure, shortened: as §1
# [18] = biological target: Gal(b1-4)GlcNAc(b1-3)Gal(b1-4)GlcNAc(b1-2)[Gal(b1-4)GlcNAc(b1-3)Gal(b1-4)GlcNAc(b1-6)]Man(a1-6)[Gal(b1-4)GlcNAc(b1-3)Gal(b1-4)GlcNAc(b1-2)Man(a1-3)]Man(b1-4)GlcNAc(b1-4)[Fuc(a1-6)]GlcNAc
# Procedure, shortened: as §1
# [19] = biological target: Gal(b1-4)GlcNAc(b1-3)Gal(b1-4)GlcNAc(b1-3)Gal(b1-4)GlcNAc(b1-3)Gal(b1-4)GlcNAc(b1-3)Gal(b1-4)GlcNAc(b1-2)[Gal(b1-4)GlcNAc(b1-3)Gal(b1-4)GlcNAc(b1-3)Gal(b1-4)GlcNAc(b1-3)Gal(b1-4)GlcNAc(b1-3)Gal(b1-4)GlcNAc(b1-6)]Man(a1-6)[Gal(b1-4)GlcNAc(b1-3)Gal(b1-4)GlcNAc(b1-3)Gal(b1-4)GlcNAc(b1-3)Gal(b1-4)GlcNAc(b1-3)Gal(b1-4)GlcNAc(b1-2)Man(a1-3)]Man(b1-4)GlcNAc(b1-4)[Fuc(a1-6)]GlcNAc
# Procedure, shortened: as §1
# [20] = biological target: Gal3S(b1-4)[Fuc(a1-3)]GlcNAc6S
# Procedure, shortened: as §1
# [21] = biological target: Gal6S(b1-4)Glc6S
# Procedure, shortened: as §1
# [22] = biological target: Glc(a1-6)Glc(a1-6)Glc(a1-6)Glc
# Procedure, shortened: as §1
# [23] = biological target: GlcA3S(b1-3)Gal(b1-4)GlcNAc(b1-3)Gal(b1-4)Glc
# Procedure, shortened: as §1
# [24] = biological target: GlcNAc(b1-2)Man(a1-3)[GlcNAc(b1-2)Man(a1-6)]Man(b1-4)GlcNAc(b1-4)[Fuc(a1-6)]GlcNAc
# Procedure, shortened: as §1
# [25] = biological target: GlcNAc(b1-2)[GlcNAc(b1-6)]Man(a1-6)[GlcNAc(b1-2)Man(a1-3)]Man(b1-4)GlcNAc(b1-4)[Fuc(a1-6)]GlcNAc
# Procedure, shortened: as §1
# [26] = biological target: GlcNAc(b1-3)Gal(b1-4)Glc
# Procedure, shortened: as §1
# [27] = biological target: GlcNAc(b1-3)Gal(b1-4)GlcNAc(b1-3)Gal(b1-4)GlcNAc(b1-3)Gal(b1-4)GlcNAc(b1-2)Man(a1-3)[GlcNAc(b1-3)Gal(b1-4)GlcNAc(b1-3)Gal(b1-4)GlcNAc(b1-3)Gal(b1-4)GlcNAc(b1-2)Man(a1-6)]Man(b1-4)GlcNAc(b1-4)GlcNAc
# Procedure, shortened: as §1
# [28] = biological target: GlcNAc(b1-3)Gal(b1-4)GlcNAc(b1-3)Gal(b1-4)GlcNAc(b1-3)Gal(b1-4)GlcNAc(b1-3)Gal(b1-4)GlcNAc(b1-2)Man(a1-3)[GlcNAc(b1-3)Gal(b1-4)GlcNAc(b1-3)Gal(b1-4)GlcNAc(b1-3)Gal(b1-4)GlcNAc(b1-3)Gal(b1-4)GlcNAc(b1-2)Man(a1-6)]Man(b1-4)GlcNAc(b1-4)GlcNAc
# Procedure, shortened: as §1
# [29] = biological target: GlcNAc(b1-3)Gal(b1-4)GlcNAc(b1-6)[GlcNAc(b1-3)]Gal(b1-4)GlcNAc
# Procedure, shortened: as §1
# [30] = biological target: GlcNAc(b1-3)GalNAc
# Procedure, shortened: as §1
# [31] = biological target: GlcNAc(b1-4)GlcNAc(b1-4)GlcNAc
# Procedure, shortened: as §1
# [32] = biological target: GlcNAc(b1-4)GlcNAc(b1-4)GlcNAc(b1-4)GlcNAc(b1-4)GlcNAc
# Procedure, shortened: as §1
# [33] = biological target: GlcNAc(b1-4)GlcNAc(b1-4)GlcNAc(b1-4)GlcNAc(b1-4)GlcNAc(b1-4)GlcNAc
# Procedure, shortened: as §1
# [34] = biological target: Man(a1-3)[Man(a1-6)]Man(b1-4)GlcNAc(b1-4)[Fuc(a1-6)]GlcNAc
# Procedure, shortened: as §1
# [35] = biological target: Neu5Ac(a2-3)Gal(b1-3)GlcNAc(b1-2)[Neu5Ac(a2-3)Gal(b1-3)GlcNAc(b1-4)]Man(a1-6)[Neu5Ac(a2-3)Gal(b1-3)GlcNAc(b1-2)Man(a1-3)]Man(b1-4)GlcNAc(b1-4)GlcNAc
# Procedure, shortened: as §1
# [36] = biological target: Neu5Ac(a2-3)Gal(b1-3)[Neu5Ac(a2-6)]GlcNAc(b1-3)[Fuc(a1-3)[Gal(b1-4)]GlcNAc(b1-6)]Gal(b1-4)Glc
# Procedure, shortened: as §1
# [37] = biological target: Neu5Ac(a2-3)Gal(b1-4)[Fuc(a1-3)]GlcNAc(b1-3)Gal(b1-4)GlcNAc
# Procedure, shortened: as §1
# [38] = biological target: Neu5Ac(a2-3)Gal(b1-4)[Fuc(a1-3)]GlcNAc(b1-6)[Gal(b1-3)]GalNAc
# Procedure, shortened: as §1
# [39] = biological target: Neu5Ac(a2-3)[GalNAc(b1-4)]Gal(b1-4)GlcNAc
# Procedure, shortened: as §1
# [40] = biological target: Neu5Ac(a2-6)Gal(b1-3)GlcNAc(b1-3)[Gal(b1-4)GlcNAc(b1-6)]Gal(b1-4)Glc
# Procedure, shortened: as §1
# [41] = biological target: Neu5Ac(a2-6)Gal(b1-4)GlcNAc(b1-2)Man(a1-3)Man(b1-4)GlcNAc(b1-4)GlcNAc
# Procedure, shortened: as §1
# [42] = biological target: Neu5Ac(a2-6)Gal(b1-4)GlcNAc(b1-2)Man(a1-6)[GlcNAc(b1-2)Man(a1-3)]Man(b1-4)GlcNAc(b1-4)GlcNAc
# Procedure, shortened: as §1
# [43] = biological target: Neu5Ac(a2-6)Gal(b1-4)GlcNAc(b1-3)Gal(b1-4)GlcNAc(b1-3)[Neu5Ac(a2-6)Gal(b1-4)GlcNAc(b1-3)Gal(b1-4)GlcNAc(b1-6)]GalNAc
# Procedure, shortened: as §1
# [44] = biological target: Neu5Ac(a2-6)Gal(b1-4)GlcNAc(b1-3)Gal(b1-4)GlcNAc(b1-6)[Gal(b1-3)]GalNAc
# Procedure, shortened: as §1
# [45] = biological target: Neu5Ac(a2-6)GalNAc
# Procedure, shortened: as §1
# [46] = biological target: Neu5Ac(a2-6)GlcNAc(b1-4)GlcNAc(b1-4)GlcNAc
# Procedure, shortened: as §1
# [47] = biological target: Neu5Ac(a2-8)Neu5Ac(a2-3)Gal(b1-3)GalNAc(b1-4)[Neu5Ac(a2-8)Neu5Ac(a2-3)]Gal(b1-4)Glc
# Procedure, shortened: as §1
# [48] = biological target: Neu5Ac(a2-8)Neu5Ac(a2-8)Neu5Ac(a2-3)[Gal(b1-3)GalNAc(b1-4)]Gal(b1-4)Glc
# Procedure, shortened: as §1
# [49] = biological target: Neu5Ac(a2-8)Neu5Ac(a2-8)Neu5Ac(a2-3)[GalNAc(b1-4)]Gal(b1-4)Glc
# Procedure, shortened: as §1
binder,measurement,setting,value
B1,glycan array binding signal (z-score),[1],0.401
same,glycan array binding signal (z-score),[2],-0.219
same,glycan array binding signal (z-score),[3],0.172
same,glycan array binding signal (z-score),[4],-0.251
same,glycan array binding signal (z-score),[5],-0.173
same,glycan array binding signal (z-score),[6],0.064
same,glycan array binding signal (z-score),[7],-0.157
same,glycan array binding signal (z-score),[8],-0.237
same,glycan array binding signal (z-score),[9],-0.076
same,glycan array binding signal (z-score),[10],-0.092
same,glycan array binding signal (z-score),[11],0.295
same,glycan array binding signal (z-score),[12],0.161
same,glycan array binding signal (z-score),[13],0.019
same,glycan array binding signal (z-score),[14],0.083
same,glycan array binding signal (z-score),[15],0.304
same,glycan array binding signal (z-score),[16],-0.048
same,glycan array binding signal (z-score),[17],0.008
same,glycan array binding signal (z-score),[18],-0.048
same,glycan array binding signal (z-score),[19],0.342
same,glycan array binding signal (z-score),[20],0.178
same,glycan array binding signal (z-score),[21],0.307
same,glycan array binding signal (z-score),[22],0.326
same,glycan array binding signal (z-score),[23],-0.126
same,glycan array binding signal (z-score),[24],0.106
same,glycan array binding signal (z-score),[25],-0.037
same,glycan array binding signal (z-score),[26],-0.132
same,glycan array binding signal (z-score),[27],-0.013
same,glycan array binding signal (z-score),[28],-0.036
same,glycan array binding signal (z-score),[29],0.184
same,glycan array binding signal (z-score),[30],0.056
same,glycan array binding signal (z-score),[31],2.52
same,glycan array binding signal (z-score),[32],17.3
same,glycan array binding signal (z-score),[33],16.7
same,glycan array binding signal (z-score),[34],0.04
same,glycan array binding signal (z-score),[35],0.123
same,glycan array binding signal (z-score),[36],-0.004
same,glycan array binding signal (z-score),[37],0.009
same,glycan array binding signal (z-score),[38],-0.127
same,glycan array binding signal (z-score),[39],-0.172
same,glycan array binding signal (z-score),[40],-0.162
same,glycan array binding signal (z-score),[41],0.14
same,glycan array binding signal (z-score),[42],0.31
same,glycan array binding signal (z-score),[43],0.111
same,glycan array binding signal (z-score),[44],-0.099
same,glycan array binding signal (z-score),[45],0.071
same,glycan array binding signal (z-score),[46],-0.143
same,glycan array binding signal (z-score),[47],-0.231
same,glycan array binding signal (z-score),[48],0.394
same,glycan array binding signal (z-score),[49],-0.059
